From PubChem BioAssay (Tox21)
Results filed as inconclusive are left out. Activity calls are given as the source filed them. The call rests on the fitted dose curve; in most records, active means well fitted curve in the direction sought with a large enough effect in the repeat runs; inconclusive means weak or mixed curves; inactive means no such curve, though single readings can be large; an effect the other way counts as inactive or inconclusive.

Tests used:
[1] = Human pregnane X receptor (PXR) small molecule agonists, qHTS cell viability counter screen (AID 1346977); further: nearly all actives have a fitted effect of over 50% in size
Outline: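 Readout is CellTiter-Fluor fluorescence from PXR-Luc HepG2 cells. Plated cells rested 5hr, then were treated with compounds for 24hr at 37C and 5% CO2, with reagent present during the last hour.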

[2] = Caspase-3/7 induction in HepG2 cells by small molecules, qHTS assay (AID 1346978); further: nearly all actives have a fitted effect of over 15% in size
Outline: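 Wild-type HepG2 cells, 2,000/well, settled 5 hr at 37 C and 5% CO2, then compound-treated for 17 hr; caspase-3/7 activity read by luminescent Caspase-Glo 3/7 after 30 min at room temperature.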

[3] = Caspase-3/7 induction in CHO-K1 cells by small molecules, qHTS assay (AID 1346980); further: nearly all actives have a fitted effect of over 15% in size
Outline: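 Wild-type CHO-K1 cells exposed to compounds for 17hr at 37 C, 5% CO2. Caspase-3/7 activity then measured by Caspase-Glo 3/7 luminescence after 30min at room temperature.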

[4] = Caspase-3/7 induction in HepG2 cells by small molecules, qHTS cell viability counter screen (AID 1346981); further: series mostly up to about 92 µM; nearly all actives have a fitted effect of over 30% in size
Outline: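 CellTiter-Fluor fluorescence measured viability in the same wells used for Caspase-Glo 3/7. HepG2 (wild type) at 2,000 cells/well were pre-incubated 5 hr, dosed, and given reagent at 16 hr, with 1 hr further at 37C.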

[5] = target: Cytochrome P450 2D6 (Homo sapiens) (UniProt P10635); experiment: Cytochrome P450 Family 2 Subfamily D Member 6 (CYP2D6) small molecule antagonists: luciferase reporter qHTS assay (AID 1671196); further: nearly all actives have a fitted effect of over 50% in size; further: potency means the concentration at half of the fitted maximal effect
Chain of Cytochrome P450 2D6 (Homo sapiens) (P10635 whole entry, looked up): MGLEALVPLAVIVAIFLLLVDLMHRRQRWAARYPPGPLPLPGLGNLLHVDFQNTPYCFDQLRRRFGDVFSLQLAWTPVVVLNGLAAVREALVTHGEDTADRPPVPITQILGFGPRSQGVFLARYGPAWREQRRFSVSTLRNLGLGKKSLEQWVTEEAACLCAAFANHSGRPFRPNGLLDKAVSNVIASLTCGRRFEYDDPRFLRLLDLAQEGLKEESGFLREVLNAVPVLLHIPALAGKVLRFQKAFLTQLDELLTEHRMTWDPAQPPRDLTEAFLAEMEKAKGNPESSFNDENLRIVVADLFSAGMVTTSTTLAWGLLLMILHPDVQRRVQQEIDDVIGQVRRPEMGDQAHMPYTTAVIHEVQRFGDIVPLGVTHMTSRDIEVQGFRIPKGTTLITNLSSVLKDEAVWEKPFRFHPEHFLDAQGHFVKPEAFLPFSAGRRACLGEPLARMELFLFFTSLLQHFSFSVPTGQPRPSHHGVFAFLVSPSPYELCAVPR
Outline: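 CYP2D6 activity was followed as luminescence from its luciferin product after a 1 h NADPH-driven reaction at room temperature. Enzyme-substrate mix and compound were pre-incubated for 10 min, and the signal was read 20 min after adding detection reagent.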

[6] = target: Cytochrome P450 2C9 (Homo sapiens) (UniProt P11712); experiment: Cytochrome P450 Family 2 Subfamily C Member 9 (CYP2C9) small molecule antagonists: luciferase reporter qHTS assay (AID 1671198); further: nearly all actives have a fitted effect of over 50% in size; further: potency means the concentration at half of the fitted maximal effect
Chain of Cytochrome P450 2C9 (Homo sapiens) (P11712 whole entry, looked up): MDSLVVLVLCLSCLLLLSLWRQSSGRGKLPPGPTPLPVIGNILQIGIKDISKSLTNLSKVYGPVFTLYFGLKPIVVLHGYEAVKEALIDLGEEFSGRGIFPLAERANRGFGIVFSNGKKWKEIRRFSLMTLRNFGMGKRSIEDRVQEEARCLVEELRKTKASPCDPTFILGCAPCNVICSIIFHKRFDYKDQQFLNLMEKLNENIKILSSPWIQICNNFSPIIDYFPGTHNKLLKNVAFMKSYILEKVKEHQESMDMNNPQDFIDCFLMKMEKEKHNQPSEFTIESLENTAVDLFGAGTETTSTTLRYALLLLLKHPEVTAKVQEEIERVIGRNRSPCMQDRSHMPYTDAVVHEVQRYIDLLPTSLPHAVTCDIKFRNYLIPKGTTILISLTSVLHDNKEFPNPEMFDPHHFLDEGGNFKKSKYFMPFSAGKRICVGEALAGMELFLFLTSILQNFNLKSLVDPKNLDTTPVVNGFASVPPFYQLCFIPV
Outline: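 P450-Glo proluciferin substrate with CYP2C9 enzyme; 10 min RT preincubation, then NADPH regeneration 1 h at 37C; luciferin detection reagent 20 min RT, luminescence in relative luminescence units.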

[7] = target: Cytochrome P450 1A2 (Homo sapiens) (UniProt P05177); experiment: Cytochrome P450 Family 1 Subfamily A Member 2 (CYP1A2) small molecule antagonists: luciferase reporter qHTS assay (AID 1671199); further: nearly all actives have a fitted effect of over 50% in size; further: potency means the concentration at half of the fitted maximal effect
Chain of Cytochrome P450 1A2 (Homo sapiens) (P05177 whole entry, looked up): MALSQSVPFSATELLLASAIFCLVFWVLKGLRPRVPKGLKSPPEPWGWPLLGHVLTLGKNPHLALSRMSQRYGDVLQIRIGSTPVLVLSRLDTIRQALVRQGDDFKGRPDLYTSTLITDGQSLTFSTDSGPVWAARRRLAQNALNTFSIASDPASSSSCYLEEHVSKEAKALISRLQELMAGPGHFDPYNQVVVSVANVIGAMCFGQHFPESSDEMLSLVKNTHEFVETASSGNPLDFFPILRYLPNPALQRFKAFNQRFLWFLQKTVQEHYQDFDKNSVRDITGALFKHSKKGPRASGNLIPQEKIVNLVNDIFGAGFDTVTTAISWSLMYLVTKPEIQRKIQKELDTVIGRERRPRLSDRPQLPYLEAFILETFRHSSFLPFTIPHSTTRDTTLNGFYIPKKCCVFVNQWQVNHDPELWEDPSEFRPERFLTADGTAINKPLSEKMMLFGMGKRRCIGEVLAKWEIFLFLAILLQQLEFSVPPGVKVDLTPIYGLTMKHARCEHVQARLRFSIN
Outline: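 Luminescence from luciferin formed by CYP1A2 from a proluciferin substrate, read 20 min after detection reagent. Compound was pre-incubated 10 min with enzyme-substrate, and reaction started with NADPH regeneration solution for 1 h at room temperature; furafylline control.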

[8] = target: Voltage-gated inwardly rectifying potassium channel KCNH2 (Homo sapiens) (UniProt Q12809); experiment: Human Ether-a-go-go-Related Gene (hERG) channel small molecule antagonists: fluorescence cell-based qHTS assay (AID 1671200); further: nearly all actives have a fitted effect of over 50% in size; further: potency means the concentration at half of the fitted maximal effect
Chain of Voltage-gated inwardly rectifying potassium channel KCNH2 (Homo sapiens) (Q12809 whole entry, looked up): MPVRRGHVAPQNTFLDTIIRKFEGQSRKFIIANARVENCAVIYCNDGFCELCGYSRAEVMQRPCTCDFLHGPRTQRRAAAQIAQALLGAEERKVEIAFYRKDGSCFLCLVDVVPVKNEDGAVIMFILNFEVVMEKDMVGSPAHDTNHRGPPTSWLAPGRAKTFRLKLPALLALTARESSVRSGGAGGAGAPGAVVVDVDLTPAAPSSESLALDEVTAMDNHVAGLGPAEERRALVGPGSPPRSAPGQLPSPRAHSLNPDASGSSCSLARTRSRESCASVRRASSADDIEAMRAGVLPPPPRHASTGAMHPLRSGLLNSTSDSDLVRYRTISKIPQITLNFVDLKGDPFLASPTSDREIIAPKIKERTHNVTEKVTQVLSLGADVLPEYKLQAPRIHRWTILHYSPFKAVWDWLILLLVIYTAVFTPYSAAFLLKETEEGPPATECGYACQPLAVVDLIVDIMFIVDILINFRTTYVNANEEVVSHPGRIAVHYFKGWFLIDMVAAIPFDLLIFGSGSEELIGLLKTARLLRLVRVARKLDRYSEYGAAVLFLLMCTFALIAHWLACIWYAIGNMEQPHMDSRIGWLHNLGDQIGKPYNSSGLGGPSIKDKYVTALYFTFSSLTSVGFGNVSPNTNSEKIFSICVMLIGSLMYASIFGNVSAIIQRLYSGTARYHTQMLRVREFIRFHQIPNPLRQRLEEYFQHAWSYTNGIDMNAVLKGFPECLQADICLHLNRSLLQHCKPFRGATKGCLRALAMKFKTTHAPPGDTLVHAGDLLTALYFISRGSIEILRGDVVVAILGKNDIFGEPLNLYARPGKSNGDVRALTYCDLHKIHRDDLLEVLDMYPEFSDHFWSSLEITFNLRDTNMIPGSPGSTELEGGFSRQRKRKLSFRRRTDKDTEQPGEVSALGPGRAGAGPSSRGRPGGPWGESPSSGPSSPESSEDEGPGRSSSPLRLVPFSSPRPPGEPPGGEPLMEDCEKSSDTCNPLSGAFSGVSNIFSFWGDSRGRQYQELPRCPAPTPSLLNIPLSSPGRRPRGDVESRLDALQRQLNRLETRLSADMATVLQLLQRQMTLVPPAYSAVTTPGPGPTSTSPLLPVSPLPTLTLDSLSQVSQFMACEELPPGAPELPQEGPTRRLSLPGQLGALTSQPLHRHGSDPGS
Outline: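 Measured: Tl+ flux via fluorescence (480/540 nm) in hERG-expressing U2OS cells after 1 h dye loading at room temperature.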

[9] = target: Cytochrome P450 3A4 (Homo sapiens) (UniProt P08684); experiment: Cytochrome P450 Family 3 Subfamily A Member 4 (CYP3A4) small molecule antagonists: luciferase reporter qHTS assay (AID 1671201); further: nearly all actives have a fitted effect of over 50% in size; further: potency means the concentration at half of the fitted maximal effect
Chain of Cytochrome P450 3A4 (Homo sapiens) (P08684 whole entry, looked up): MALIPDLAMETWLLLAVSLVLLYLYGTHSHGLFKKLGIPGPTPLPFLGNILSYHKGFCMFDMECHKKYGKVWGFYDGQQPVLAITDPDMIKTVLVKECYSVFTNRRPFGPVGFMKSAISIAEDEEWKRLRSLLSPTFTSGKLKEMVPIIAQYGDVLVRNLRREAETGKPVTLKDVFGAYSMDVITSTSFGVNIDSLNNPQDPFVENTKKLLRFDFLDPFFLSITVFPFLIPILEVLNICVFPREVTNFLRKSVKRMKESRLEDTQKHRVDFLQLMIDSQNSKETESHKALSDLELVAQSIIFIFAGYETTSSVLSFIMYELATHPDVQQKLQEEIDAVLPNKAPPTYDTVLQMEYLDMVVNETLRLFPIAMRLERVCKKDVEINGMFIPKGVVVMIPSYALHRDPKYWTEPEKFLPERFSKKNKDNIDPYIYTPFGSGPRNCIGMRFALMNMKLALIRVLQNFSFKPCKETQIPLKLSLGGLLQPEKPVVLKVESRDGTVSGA
Outline: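 Setup: enzyme-substrate mix, compound pin transfer, 10 min RT. Reaction: NADPH regeneration solution, 1 h RT. Readout: detection reagent stops turnover, luminescence measured after 20 min, expressed in relative luminescence units.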

[10] = Caspase-3/7 induction in CHO-K1 cells by small molecules, qHTS cell viability counter screen (AID 1346979); further: nearly all actives have a fitted effect of over 35% in size; further: potency means the concentration at half of the fitted maximal effect
Outline: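 To flag cytotoxic compounds, treated CHO-K1 wild-type cells were given CellTiter-Fluor at 16hr and read fluorescently after 1hr at 37C; the caspase-3/7 luminescence was measured in these same wells.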

[11] = target: Nuclear receptor subfamily 1 group I member 2 (Homo sapiens) (UniProt O75469); experiment: Human pregnane X receptor (PXR) small molecule agonists, qHTS assay (AID 1346982); further: nearly all actives have a fitted effect of over 35% in size; further: potency means the concentration at half of the fitted maximal effect
Chain of Nuclear receptor subfamily 1 group I member 2 (Homo sapiens) (O75469 whole entry, looked up): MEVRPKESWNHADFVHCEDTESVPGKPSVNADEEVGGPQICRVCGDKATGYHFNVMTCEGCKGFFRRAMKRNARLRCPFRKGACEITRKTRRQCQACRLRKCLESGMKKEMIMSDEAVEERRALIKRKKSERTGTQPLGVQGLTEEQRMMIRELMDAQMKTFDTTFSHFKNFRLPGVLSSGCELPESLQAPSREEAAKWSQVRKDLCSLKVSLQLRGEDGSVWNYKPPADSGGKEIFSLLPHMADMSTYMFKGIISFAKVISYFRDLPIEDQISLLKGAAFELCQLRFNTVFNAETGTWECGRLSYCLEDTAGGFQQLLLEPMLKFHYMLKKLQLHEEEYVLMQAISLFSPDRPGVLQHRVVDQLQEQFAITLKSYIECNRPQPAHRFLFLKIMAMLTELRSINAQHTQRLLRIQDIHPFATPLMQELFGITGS
Outline: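 Agonist mode: luminescence from ONE-Glo after 24 h compound exposure at 37C in HepG2 cells carrying hPXR-responsive CYP3A4 luciferase, plated in charcoal-stripped serum medium 5 h beforehand.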

[12] = target: Cytochrome P450 2C19 (Homo sapiens) (UniProt P33261); experiment: Cytochrome P450 Family 2 Subfamily C Member 19 (CYP2C19) small molecule antagonists: luciferase reporter qHTS assay (AID 1671197); further: nearly all actives have a fitted effect of over 65% in size; further: potency means the concentration at half of the fitted maximal effect
Chain of Cytochrome P450 2C19 (Homo sapiens) (P33261 whole entry, looked up): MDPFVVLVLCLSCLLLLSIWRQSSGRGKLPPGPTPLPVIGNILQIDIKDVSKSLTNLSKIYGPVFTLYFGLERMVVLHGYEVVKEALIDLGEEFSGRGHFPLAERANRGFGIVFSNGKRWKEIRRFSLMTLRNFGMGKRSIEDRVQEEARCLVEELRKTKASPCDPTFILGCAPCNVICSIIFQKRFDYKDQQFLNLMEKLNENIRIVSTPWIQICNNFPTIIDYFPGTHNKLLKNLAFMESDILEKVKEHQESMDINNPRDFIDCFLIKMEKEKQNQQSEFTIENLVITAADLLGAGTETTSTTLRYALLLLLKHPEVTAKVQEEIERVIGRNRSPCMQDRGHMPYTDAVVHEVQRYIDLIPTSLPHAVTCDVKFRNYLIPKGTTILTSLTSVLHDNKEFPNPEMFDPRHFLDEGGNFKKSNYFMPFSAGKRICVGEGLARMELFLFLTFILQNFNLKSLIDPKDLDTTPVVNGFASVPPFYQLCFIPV
Outline: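 Compounds were tested on CYP2C19 activity via proluciferin conversion to luciferin. The 37C, 1 h reaction followed NADPH addition; detection reagent stopped it.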

[13] = target: Nuclear receptor subfamily 1 group I member 2 (Rattus norvegicus) (UniProt Q9R1A7); experiment: Rat pregnane X receptor (rPXR) activation by small molecules, qHTS assay (AID 1346983); details: rPXR luciferase reporter cells, One-Glo luminescence, 24 h; max activation: stronger effect = higher value; further: nearly all actives have a fitted effect of over 20% in size
Chain of Nuclear receptor subfamily 1 group I member 2 (Rattus norvegicus) (Q9R1A7 whole entry, looked up): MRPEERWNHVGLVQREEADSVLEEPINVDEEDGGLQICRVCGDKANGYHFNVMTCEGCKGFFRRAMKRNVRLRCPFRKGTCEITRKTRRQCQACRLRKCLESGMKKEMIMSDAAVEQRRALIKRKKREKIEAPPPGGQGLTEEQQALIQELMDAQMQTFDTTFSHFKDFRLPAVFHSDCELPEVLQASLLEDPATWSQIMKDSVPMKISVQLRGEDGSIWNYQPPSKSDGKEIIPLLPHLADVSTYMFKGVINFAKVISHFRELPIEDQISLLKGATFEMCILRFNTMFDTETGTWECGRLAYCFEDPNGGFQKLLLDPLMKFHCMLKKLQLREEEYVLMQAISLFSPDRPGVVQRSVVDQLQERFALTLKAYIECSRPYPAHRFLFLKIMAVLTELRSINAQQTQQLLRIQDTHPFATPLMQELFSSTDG
Outline: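 Cell-based rPXR activation assay: rPXR cells, 2,000 per well, rested 5hr at 37 C, then exposed to compounds in DMSO for 24 hr at 37 C. Luciferase activity read by One-Glo luminescence after 30 min at room temperature.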

[14] = target: Nuclear receptor subfamily 1 group I member 2 (Homo sapiens) (UniProt O75469); experiment: Human pregnane X receptor (PXR) activation by small molecules, qHTS assay (AID 1346985); further: nearly all actives have a fitted effect of over 40% in size
Outline: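 DPX-2 cells (HepG2 co-transfected with a PXR response element and a CYP3A4-promoter luciferase construct) were seeded at 2,000 per well, rested 5 hr at 37C, then exposed to DMSO-dissolved compounds for 24 hr. Activation was read as luciferase luminescence.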

[15] = target: Nuclear receptor subfamily 1 group I member 2 (Homo sapiens) (UniProt O75469); experiment: CYP3A4 induction through human pregnane X receptor (PXR) by small molecules, qHTS assay (AID 1346984); further: nearly all actives have a fitted effect of over 40% in size
Outline: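 Read-out is luminescence after One-Glo addition, following a 3 hr, 37C incubation with Luciferin-IPA CYP3A4 substrate (3uM final). Before that, compounds were on DPX-2 cells (HepG2 co-transfected with PXR element plus CYP3A4-promoter luciferase) for 24 hr at 37C.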
On the % scale 0 is the no-effect control and ±100 the full control effect.

Cn1cnc2c(=O)[nH]c(N)nc21
inactive: Potency [1] | outcome [2] | outcome [3] | outcome [4] | Potency [5] | Potency [6] | Potency [8] | Potency [9]
active: Potency [7] 28.3 µM

N[C@@H](CS)C(=O)O
inactive: Potency [1] | outcome [2] | Potency [10] | outcome [3] | outcome [4] | Potency [7] | Potency [8] | Potency [9]

CSc1nc(NC2CC2)nc(NC(C)(C)C)n1
active: Potency [11] 21.7 µM | Potency [12] 20 µM | Potency [7] 2.52 µM | Potency [9] 39.9 µM
inactive: Potency [1] | outcome [2] | Potency [10] | outcome [3]

Oc1cc(O)c2c(c1)O[C@H](c1ccc(O)c(O)c1)[C@H](O)C2
inactive: outcome [2] | Potency [10] | outcome [3] | outcome [4] | Potency [5] | Potency [12] | Potency [6] | Potency [8] | Potency [9]

CCCCCCCCC=O
inactive: Potency [1] | outcome [2] | Potency [10] | outcome [3] | outcome [4] | Potency [5] | Potency [12] | Potency [8] | Potency [9]

O=C(O)c1ccccc1S
inactive: Potency [1] | outcome [2] | Potency [10] | outcome [3] | outcome [4] | Potency [11] | Potency [7] | Potency [8] | Potency [9]

NC(=O)Nc1nc2ccccc2[nH]1
inactive: outcome [2] | outcome [3] | outcome [4] | Potency [11] | Potency [8] | Potency [9]
active: Potency [5] 31.5 µM

N#CC1(O)CCCCC1
active: Potency [10] 27.5 µM | Potency [12] 40.2 µM
inactive: outcome [2] | outcome [3] | Potency [8] | Potency [9]

CCCCc1ccc2cccc(S(=O)(=O)O)c2c1
inactive: outcome [2] | outcome [3] | outcome [4] | Potency [11] | Potency [5] | Potency [12] | Potency [8] | Potency [9]
active: Potency [6] 37.3 µM

CC(C)CCCC(C)CCCC(C)CCCCC(C)CCCC(C)CCCC(C)C (stereo not drawn)
inactive: Potency [1] | outcome [2] | outcome [3] | outcome [4] | Potency [11] | max activation [13] -0.619% | Potency [14] | Potency [5] | Potency [12] | Potency [6] | Potency [8] | Potency [9]

CCCCCCCCN(C)CCCCCCCC
active: Potency [5] 64 µM | Potency [8] 1.57 µM
inactive: outcome [2] | Potency [10] | outcome [3] | outcome [4] | Potency [12] | Potency [9]

CCCCCOC(=O)Nc1nc(=O)n([C@@H]2O[C@H](C)[C@@H](O)[C@H]2O)cc1F
inactive: Potency [1] | outcome [2] | outcome [3] | outcome [4] | max activation [13] -1.91% | Potency [15] | Potency [14] | Potency [5] | Potency [6] | Potency [7] | Potency [8] | Potency [9]

O=S(=O)(O)c1ccccc1O
inactive: Potency [1] | outcome [2] | outcome [3] | outcome [4] | Potency [11] | Potency [6] | Potency [7] | Potency [8] | Potency [9]
active: Potency [5] 25.2 µM

COc1cc(CCC(C)=O)ccc1O
inactive: outcome [2] | Potency [10] | outcome [3] | outcome [4] | Potency [11] | Potency [5] | Potency [12] | Potency [6] | Potency [8] | Potency [9]

NCCN1CCNC1=O
inactive: Potency [1] | outcome [2] | Potency [10] | outcome [3] | outcome [4] | Potency [5] | Potency [12] | Potency [6] | Potency [7] | Potency [8] | Potency [9]

C1=C\CC/C=C\CC/C=C\CC/1
inactive: Potency [1] | outcome [2] | outcome [3] | outcome [4] | Potency [11] | Potency [5] | Potency [12] | Potency [8] | Potency [9]

Cc1cc(C)c(NC(=O)CN(CC(=O)O)CC(=O)O)c(C)c1Br
inactive: outcome [2] | Potency [10] | outcome [3] | outcome [4] | max activation [13] -1.5% | Potency [15] | Potency [14] | Potency [5] | Potency [12] | Potency [6] | Potency [7] | Potency [8] | Potency [9]

C=C(C)C(=O)NCCC[N+](C)(C)C
inactive: outcome [2] | Potency [10] | outcome [3] | outcome [4] | Potency [11] | Potency [5] | Potency [6] | Potency [8] | Potency [9]
